# Assay outcomes from PubChem.
# HEK cytotox = HEK 293 cell cytotoxicity; 94,000 compounds, 6.6% hits; Potency, µM (series often up to 115 µM), for inactives: top-dose activity change, negative = cytotoxicity, most hits filed as inhibitors; AID 1345083; HEK 293 viability, ATP luminescence (CellTiter-Glo), 48-72 h; note: nearly all actives have a fitted effect of over 60% in size
#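 qHTS cytotoxicity; HEK 293, 250 cells/well; compound pinned; 48 or 72 hr, 37 degree Celsius, 5% CO2, 95% humidity; CellTiter-Glo, 10 min RT; luminescence (ATP).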
# hNpr1 antagonist = blocks ANP-stimulated signaling of human Npr1 receptor; 76,000 compounds, 1.6% hits; P16066; Potency, µM (series often up to 46.3 µM), without a hit: top-dose activity change, negative = inhibition, actives largely listed as inhibitors; AID 1347048; HEK293 hNpr1 GloSensor cGMP, ANP-stimulated luminescence; calls by dose curve; note: nearly all actives have a fitted effect of over 60% in size
#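 Compound pre-incubated 30 min at room temperature on GloSensor-loaded HEK293 cells stably carrying hNpr1 and the pGS-40F cGMP biosensor. Stimulation uses hNppA at 0.1 nM final; luminescence is taken at baseline and 20 min post-agonist.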
# GPT2 inh = inhibitors of human GPT2 alanine aminotransferase; Q8TD30; Recombinant GPT2, coupled pyruvate oxidase/HRP Amplex Red fluorescence; Potency, µM (titrated, usually from 57.7 µM), for the others: top-dose activity change, negative = inhibition, hits mostly inhibitors; 100,000 compounds, 0.25% hits; AID 1671188; note: nearly all actives have a fitted effect of over 60% in size
#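 Fluorescence read-out: pyruvate from GPT2 turnover coupled to pyruvate oxidase, HRP and Amplex Red (0.2mM ThPP, 0.2U/mL PO and HRP, 50uM Amplex final). Substrates 250uM a-KG, 2mM L-alanine; enzyme 10ng/uL; 30 min RT.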
# FLuc inh = Photinus pyralis luciferase inhibition | P08659 | purified P. pyralis luciferase, luminescence, biochemical | Potency, µM (top dose mostly 115 µM), hits mostly inhibitors | 76,000 compounds, 2.5% hits | AID 1347043; note: nearly all actives have a fitted effect of over 65% in size
# Target sequence (P08659 whole entry, looked up): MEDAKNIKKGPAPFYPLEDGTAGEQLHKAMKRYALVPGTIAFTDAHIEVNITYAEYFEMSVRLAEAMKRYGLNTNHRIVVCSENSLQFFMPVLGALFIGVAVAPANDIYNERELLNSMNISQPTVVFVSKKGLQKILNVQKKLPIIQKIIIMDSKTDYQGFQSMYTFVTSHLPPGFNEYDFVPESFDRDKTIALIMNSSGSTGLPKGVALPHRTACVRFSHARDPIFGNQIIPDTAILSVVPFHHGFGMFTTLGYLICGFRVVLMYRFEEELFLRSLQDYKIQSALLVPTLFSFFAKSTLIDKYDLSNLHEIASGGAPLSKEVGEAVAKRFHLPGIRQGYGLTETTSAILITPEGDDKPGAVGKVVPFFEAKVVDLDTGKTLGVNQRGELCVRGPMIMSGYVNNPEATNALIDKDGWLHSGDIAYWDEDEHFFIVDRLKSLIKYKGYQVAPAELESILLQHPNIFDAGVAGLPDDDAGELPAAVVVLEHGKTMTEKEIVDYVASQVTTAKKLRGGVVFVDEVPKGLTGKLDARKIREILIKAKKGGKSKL
#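 FLuc 10nM, D-luciferin 10uM, ATP 10uM, Mg acetate 10mM, Tris acetate pH 7.5, Tween/BSA; cpd qHTS; enzyme added last; CCD luminescence.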
# NIH3T3 tox = cytotoxic compounds in NIH 3T3 cells; AID 1345082; NIH 3T3 viability, CellTiter-Glo ATP luminescence, 48-72 h; Potency, µM (highest dose often 96.7 µM), inactives show at the highest dose activity change, negative = cytotoxicity, usual class: inhibitors; 94,000 compounds, 4.3% hits; note: nearly all actives have a fitted effect of over 55% in size
#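 ATP-dependent luminescence (CellTiter-Glo) served as the viability signal for NIH 3T3 cells treated with compound for 48 or 72 hr at 37 °C.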
# An asterisk follows results filed as active; i = inactive; ? = inconclusive; · = no result given; [ ] = another dose, or the depositor's remark. Sampled rows, rich in hits. Any-hit rate of the full collection: about 10%. Unless noted, calls come from the whole dose curve; as a rule, active = well fitted curve in the direction sought with a large enough effect; inconclusive = small, poorly fitted or top-dose-only effect, or another doubt; inactive = no such curve, though single readings can be large; an effect the other way counts as inactive or inconclusive. % is set by controls: 0 for no effect and ±100 for the full control effect; potency is the fitted concentration of half-maximal effect.
SMILES,HEK cytotox,hNpr1 antagonist,GPT2 inh,FLuc inh,NIH3T3 tox
Cc1nc(CN2Cc3nc(OCc4ccc(F)cc4)ccc3OCC2=O)cs1,71µM*,?,-9%[88.5 µM],i,?
CC(=O)NC(CO)C(=O)N1CCc2onc(-c3cccc4ccccc34)c2C1 (configuration not stated),-6%,1%,i,i,-16%
O=C(C1CCCN1C(=O)Nc1ccc(Cl)cc1)N1CCC(c2ccccc2)CC1 (configuration not stated),?,·,i,·,?
Cc1cc(C)nc(N2CC3(COCC(=O)N(Cc4cccc(OC(F)(F)F)c4)C3)C2)n1,?,8%[70.6 µM],-14%[88.5 µM],i,-7%[138 µM]
CN(Cc1cc(C[C@H]2CNCC[C@H]2CC(=O)N2CCN(c3ccccc3)CC2)no1)c1ccccc1,?,-17%,-3%,i,20µM*
O=C(c1ccsc1)N1CCCn2cc(-c3ccccc3F)nc21,-13%,-4%,2%,35µM*,i
O=C(NCCCN1CCCC1=O)c1ccc(-c2ccc(N3CCSCC3)nc2)cc1,?,?,-6%,40µM*,?
O=C(C1CCCN1C(=O)Nc1ccccc1)N1CCC(N2CCCC2=O)CC1 (configuration not stated),4%,·,?,·,i
O=C1NCCCCCN(C(=O)CC2CCCCC2)[C@@H]2C[C@@H](C(=O)N3CCc4ccccc4C3)C[C@H]12,?,-18%,5%,i,?
O=C(NC1CCN(Cc2ccc(-c3ccsc3)cc2)C1)c1ccccc1 (configuration not stated),45µM*,·,i,·,?
Cc1ncccc1-c1nc2cc(C(=O)NC3CC3)ccc2o1,?,·,i,·,89µM*
Cc1cn2nc(C(=O)Nc3ccccc3)cc2c(N(C)Cc2ccccc2)n1,?,15%,i,i,?
CCOC(=O)COC1CCN(C(=O)CC2CCCC2)CC(=O)N(C)c2ccccc21 (configuration not stated),i,·,·,·,?
O=C(NCc1ccc(F)cc1)c1cnc2n[nH]c(-c3ccccc3)c2n1,?,-26%[70.6 µM],-1%[88.5 µM],i,50µM*
Cn1cc(CC(=O)N2CCCc3ncc(C(=O)N4CCCC[C@@H]4Cc4ccccc4)cc32)c2ccccc21,40µM*,-29%,-7%,i,?
COCC(=O)N1CCC(N2C(=O)c3c(c(C)nn3-c3ccccc3)C2C)C1 (configuration not stated),-16%,·,·,·,-25%
O=C(NC1CCN(c2cc(-c3ccccc3)[nH]n2)CC1)c1cnccn1,1%,5%,-6%,i,-5%
O=C(NCC1CC1)c1cc(-c2ccsc2)c2nncn2n1,i,·,i,·,i
Cc1ccc(-c2nnc([C@H]3CCN(C(=O)c4ccccc4)C3)o2)cc1,?,-7%[70.6 µM],3%[88.5 µM],i,-19%[174 µM]
Cc1ccccc1C(=O)N1CCC(C(=O)N2CCC(N3CCOC3=O)CC2)CC1,-5%,·,i,·,-16%
COCCNC(=O)c1cc(-c2ccccc2C(F)(F)F)nc2c1cnn2C,-10%,·,·,·,-5%
c1ccc(CCN2CCNc3cc(NCCN4CCOCC4)ncc3C2)cc1,?,0%[70.6 µM],i,i,?
Cc1ccc(C(C)(O)c2nc3ccccc3s2)c(C)c1 (configuration not stated),·,·,-20%,·,·
FC(F)(F)c1cccc(-c2nccn3c(C4CN(Cc5ccc6cn[nH]c6c5)C4)ncc23)c1,45µM*,-16%,4%,i,40µM*
O=C(Nc1cccc(C(F)(F)F)c1)N[C@H]1CO[C@H]2[C@@H]1OC[C@@H]2n1nnnc1-c1ccc2c(c1)OCO2,40µM*,?,i,i,32µM*
SMILES,HEK cytotox,hNpr1 antagonist,GPT2 inh,FLuc inh,NIH3T3 tox
COC(=O)[C@@H]1Cc2c([nH]c3ccccc23)[C@H]2C[C@H](NCCNC(C)=O)C[C@@H](c3ccc(C(F)(F)F)cc3)N21,20µM*,0%,1%,i,28µM*
O=C(OCc1ccccc1)N1CCOCC12CCN(Cc1cccs1)CC2,?,3%[70.6 µM],-11%[88.5 µM],i,28µM*
COc1ccc(-c2cn3c(n2)N(C(=O)c2cccs2)CCC3)cc1,?,-4%,i,35µM*,3%
O=C(c1ccc(F)cc1)N1CCCC2(CNc3ncccc3[S+](=O)([O-])N2)C1 (configuration not stated),4%,·,·,·,i
Cc1nn(-c2ccc(F)cc2)c(C)c1[C@@H]1C=C[C@@H](NC(=O)NC(C)C)C1,?,?,5%[88.5 µM],63µM*,?
O=C(NCc1ccccc1F)c1nc2sccn2c1-c1ccc(C(F)(F)F)cc1,32µM*,·,3%,·,?
O=C(NCc1ccccc1Cl)c1ccc2nnc(CC3CC3)n2c1,?,·,-3%,·,?
CN(Cc1ccccc1C(F)(F)F)S(=O)(=O)c1cccc(C(F)(F)F)c1,?,23%,-2%,i,?
COc1ncccc1-c1cc2c(ccn2Cc2ccncc2)c(N2CCOCC2)n1,-30%[172 µM],-9%[70.6 µM],?,i,?
COc1ccccc1CC(=O)N1CCC2(CC1)N=C(c1ccc(Cl)cc1)NO2,45µM*,?,3%,i,?
COCCCNC(=O)c1ccc2oc(-c3ccncc3Cl)nc2c1,?,·,i,·,-30%
O=C(NCC1CC1)C1CCN(Cc2ccccc2-c2ccccc2F)CC1,?,·,5%,·,-26%
COc1ccc(CN2CCN(c3ccnc(C)n3)CC2CCO)c(C)c1C (configuration not stated),?,4%,-12%,i,-13%
CCOc1ccccc1CN1CCC2(CCN([S+](=O)([O-])c3cccs3)CC2)Oc2ccccc21,-26%,0%,i,i,?
CC1=C[C@@H](CN)[C@H](C(C)C)C[C@H]1Cc1nc2ccc(C)cc2[nH]1,45µM*,-18%[70.6 µM],-17%[88.5 µM],i,40µM*
Fc1ccc2nc([C@H]3CCN(C4CCC4)C3)[nH]c2c1,?,40µM*,?,5µM*,?
Cc1noc(C)c1-c1cc2cc(CN(C)C)oc2c(NCCOc2ccccc2)n1,?,-21%[70.6 µM],3%[88.5 µM],i,79µM*
CCN1c2cc(C(=O)Nc3cccc(C#N)c3)ccc2C(=O)N2CCCCCC21 (configuration not stated),16µM*,-14%,i,i,?
O=C(c1ccccc1)N1CCC(n2cc(-c3nc(-c4ccccc4)no3)nn2)C1 (configuration not stated),?,13µM*,i,?,?
COc1ccc(C(=O)N2CCN(C(=O)c3nc4cccnc4n(CCc4ccccc4)c3=O)CC2)cc1,?,·,-1%,·,-9%
CNC(=O)c1cc(C)nc2onc(C3CCN(C(=O)c4ccc(OC)cc4)C3)c12 (configuration not stated),3%,·,·,·,-1%
